Activity calls are given as the source filed them.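 Rule for the calls: active = inhibition above 20% together with a positive visual image hit; inconclusive = visual image hit but inhibition not above 20%; inactive = no visual image hit.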
Test: inhibitors of TNFa-induced NFkB p65 translocation, primary screen, imaging, HUVEC, MLSMR starter and 10KST1 sets (AID 438);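 note: compound added about 3h40 before a 20 min TNFalpha stimulation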;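 for inhibition: signal is the nuclear over cytoplasmic p65 intensity ratio per well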
Settings: HUVEC TNFa-induced p65 nuclear translocation; cell count: measured here: nuclei count (cytotoxicity indicator), at 2.08 µM; inhibition: at 2 µM, stronger effect = higher value, 0% TNFa-plus-vehicle, 100% no-TNFa wells

Compound	inhibition	cell count
CCOC(=O)Cn1c(SC)nc2sc3c(c2c1=O)CC(C)(C)OC3	-7.4% (inactive)	655
Cc1cc(C)nc(CC(N)=O)n1	-3.1% (inactive)	623
Cc1nnc2n(-c3ccccc3)c(=O)c3c4c(sc3n12)CC(C)CC4 (stereo not drawn)	-1.3% (inactive)	573
COc1cc(C(=O)OCCN2CCCCC2)ccc1O	-2.2% (inactive)	675
N#Cc1c(NC(=O)CCC(=O)O)sc2c1CCCC2	-11.6% (inactive)	715
CCCCc1ccc(NC(=O)CSC2=C(C#N)C(c3ccco3)C3=C(CCCC3=O)N2)cc1 (stereo not drawn)	-8% (inactive)	384
COC(=O)c1ccc(CSc2ncnc3c2sc2nc(N4CCOCC4)c4c(c23)CCCC4)o1	-11.6% (inactive)	565
Cc1ccnc(N2CCN(c3cc(C)c(C#N)c4nc5ccccc5n34)CC2)c1	7.2% (inactive)	572
Cc1nc(Nc2ncc3c(n2)CC(C)(C)CC3=O)nc2ccccc12	-10.9% (inactive)	532
COCc1[nH]nc2c1C(c1ccccc1OC)C(C#N)=C(N)O2 (stereo not drawn)	-4.1% (inactive)	633
CC(=O)N1CCN(c2nc(CC(C)C)c3c(c2C#N)CCC3)CC1	0.5% (inactive)	524
CCOCCN(C(=O)COC)c1cccc(OC)c1	4.6% (inactive)	368
N/C(=N\c1nc2ccccc2o1)NC(=O)c1ccccc1NC(=O)c1ccccc1	5.2% (inactive)	614
Cc1ccc(C(C)C)c(OCCNc2nc3c(c(=O)n(C)c(=O)n3C)n2C)c1	-26.5% (inactive)	605
Cc1nc(SCC(N)=O)[nH]c(=O)c1Cc1ccc(OC(C)C)cc1	5.2% (inactive)	585
CCOc1ccc(Cc2nc(N)nc(N)n2)cc1	-18.3% (inactive)	344
Cc1nc(NCc2ccccc2)c(C(N)=O)c2c1COC(C)(C)C2	-5.8% (inactive)	643
Cc1nc2n[nH]c(N)c2c2c1COC(C)(C)C2	-22.2% (inactive)	674
C=CCNC(=O)C(C#N)c1nc2ccccc2nc1N1CCCCCC1 (stereo not drawn)	-1.4% (inactive)	537
CC(C)C(C(=O)Nc1ncn[nH]1)N1C(=O)c2ccccc2C1=O (stereo not drawn)	-7% (inactive)	520

Compound	inhibition	cell count
CCCCOc1cccc(-c2nnc(N)s2)c1	-13.6% (inactive)	629
COc1ccc(OC(=O)c2cc3ccccc3o2)cc1	-1.1% (inactive)	610
CCNc1nc(NC(C)C)nc(N(C#N)C(C)C(=O)N(C)C)n1 (stereo not drawn)	-31.8% (inactive)	330
CCOC(=O)CSc1nc(-c2ccncc2)ccc1C#N	-16.1% (inactive)	688
CCOc1cccc(-c2nnc3sc(C4CCCCC4)nn23)c1	1.1% (inactive)	683
CCCCn1c(O)c(C=NCCCN(C)C)c(=O)[nH]c1=O	4.1% (inactive)	445
COc1cccc(C2C(C#N)=C(N)Oc3cc(C)[nH]c(=O)c32)c1OC (stereo not drawn)	-31.3% (inactive)	508
Cc1cc(=O)oc(C)c1C(=O)Nc1cccc2nonc12	-0.5% (inactive)	404
COc1cc(OC)cc(C(=O)N2CCC(N3CCN(c4ccccc4)CC3)CC2)c1	-13.9% (inactive)	382
Cc1ccc2[nH]c3c(c2c1)CN(C(=O)CN1CCN(c2ccccn2)CC1)CC3	-9% (inactive)	563
COC(=O)c1sccc1NC(=O)c1c(C)cc(=O)oc1C	2.4% (inactive)	553
CCN(CC)c1ccc2cc(-c3nnc(-c4ccncc4)o3)c(=O)oc2c1	-5.2% (inactive)	490
CC(C)(C)NC(=O)CSc1nsc(SCC(=O)NC(C)(C)C)c1C#N	-26% (inactive)	601
COC(=O)CN(c1nc(C)c(Br)c(OC)n1)S(=O)(=O)c1ccc(C)cc1	6.5% (inactive)	598
COc1cc(C2C3C(=O)N(c4ccccc4)C(=O)C3ON2c2ccccc2)ccc1O (stereo not drawn)	-4.2% (inactive)	322
Cc1ccc(C2C(C(=O)c3cc4ccccc4o3)=C(O)C(=O)N2CCCN(C)C)cc1 (stereo not drawn)	-4.5% (inactive)	445
CC(C)C1Cc2c(C#N)c(N)n(C)c(=S)c2CO1 (stereo not drawn)	1.3% (inactive)	548
CCC12CN3CC(CC)(CN(C1)C3c1c(O)ccc3ccccc13)C2=O (stereo not drawn)	-1.9% (inactive)	585
CCOc1ccc(CCNC(=O)C(O)c2ccccc2)cc1 (stereo not drawn)	-0.6% (inactive)	632

From PubChem BioAssay
